CRFBP-R2 block: CRF-BP/CRF-R2 complex antagonism | HEK293 CRF-R2/CRF-BP, CRF-induced calcium fluorescence | inhibition, % at 11.8 µM | 0.59% of 350,000 active | AID 588475;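 active = inhibition of the ligand-induced calcium signal above about 50% at the single tested concentration, limit read from the data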
IDE cell activ: boosts human insulin-degrading enzyme activity in HEK cells. P14735. FAbeta-B cleavage, fluorescence polarization; 0% vehicle, 100% cell-free pure enzyme wells. activation, % at 5.96 µM. 0.073% of 340,000 active. AID 493087;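 active = activation above the mean of all tested compounds plus 3 SD, set per screening campaign, cut at about 17% in these data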
TPT1 inh: inhibitors of Candida albicans tRNA 2'-phosphotransferase TPT1 | recombinant caTPT1, FP RNA substrate dephosphorylation | inhibition, % at 5 µM | 0.81% of 300,000 active;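 active = inhibition above the mean of all tested compounds plus 3 SD, set per screening campaign, cut at about 24% in these data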;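 also: plate controls were DMSO alone for no effect and ferristatin control at 100 nM for full effect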
CRFR2-BP ag: CRF-BP/CRF-R2 complex agonism; AID 588473; 0.46% of 350,000 active; activation, % at 13.2 µM; HEK293 CRF-R2/CRF-BP, calcium dye fluorescence (FLIPR); percent of saturating CRF peptide response;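 active = activation of at least 50%, plus an integration ratio under a set limit after plate pattern correction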;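 also: plate controls were neutral control wells without compound for no effect and CRF at EC100 for full effect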
Myeloid diff 2: myeloid differentiation induction; calls only at 10 µM; ER-HoxA9 myeloid progenitors, lysozyme-GFP differentiation, flow cytometry; AID 624256; 1% of 360,000 active;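 active = normalized GFP-positive differentiation at or above the plate's own cutoff, the solvent-only control mean plus 3 SD; inconclusive = no clear call, values can overlap the other calls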;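 also: cells exposed to compound for four days before flow analysis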
IDE cell inh: cellular human IDE inhibition. P14735. HEK cells, FAbetaB cleavage, fluorescence polarization. inhibition, % at 5.59 µM. 0.41% of 320,000 active. AID 434962;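 active = percent inhibition above the average of all tested compounds plus 3 SD, set per screening campaign, cut at about 16% in these data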;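 also: IDE supplied by intact live HEK cells; FP after avidin binding of uncleaved biotin substrate so inhibition keeps polarization high; 0% = DMSO wells and 100% = 60 µM reference IDE inhibitor Ii1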
Starred values were filed as active, the others as inactive; i = inactive; ? = inconclusive; . = no result given; + = active, no number. Shown are actives, neighbours in structure and some others; about 2.6% of the full set was active somewhere.

SMILES	CRFBP-R2 block	IDE cell activ	TPT1 inh	CRFR2-BP ag	Myeloid diff 2	IDE cell inh
CC1(c2ccc([N+](=O)[O-])cc2)NC(=O)N(CC(=O)Nc2ccc(N3CCCCC3)cc2)C1=O (centres undefined)	-40.2	7.7	0.2	16.2	+	1.4
CC(=O)N1N=C(c2ccco2)CC1c1cc2cc(C)ccc2nc1Cl (centres undefined)	0.8	.	-3.9	-0.9	+	3.9
O=C(CSc1ncc(-c2ccc(F)cc2)n1Cc1ccco1)Nc1nccs1	-20.2	-4.0	-1.6	-0.9	i	8.5
O=C(CCS(=O)(=O)c1ccccc1)Nc1ccc(N2CCN(Cc3ccccc3)CC2)cc1	-9.2	-0.6	.	0.5	+	5.5
O=C(NNC(=S)NC(=O)C12CC3CC(CC(C3)C1)C2)c1ccncc1	-83.6	4.4	3.0	139.3*	.	-8.4
Cn1c(=O)[nH]c(=O)c2c1nc(N1CCCCCC1)n2CCOc1ccccc1	-51.3	3.8	0.8	0.5	i	3.1
C=CCn1nnnc1SCC(=O)Nc1cccc(C(F)(F)F)c1	-9.0	0.3	-0.6	0.3	+	-0.9
C(=N\Nc1nc(-c2ccccc2)cs1)/c1ccncc1	1.1	-6.7	-2.8	-1.5	i	-7.0
CN1CCN(C(=O)CSc2nc(-c3cccs3)cc(-c3cccs3)c2C#N)CC1	-21.1	3.1	9.0	1.4	+	5.3
O=c1oc2cc(OCc3ccc(F)cc3F)ccc2cc1-c1ccc2ccccc2n1	.	.	2.4	.	.	5.8
O=C1NC(Cc2c[nH]c3ccccc23)C(=O)N1Cc1cccc2ccccc12 (centres undefined)	50.8*	5.2	-1.4	1.1	i	-3.0
Cc1cccc2c(N=Nc3ccc(S(=O)(=O)Nc4ccc(Cl)cc4)cc3[N+](=O)[O-])c(O)[nH]c12	-1.3	7.1	-0.3	0.2	i	4.3
C=CCC[C@H](Cc1ccc(F)cc1)C(=O)OC[C@H](C)NC(=O)[C@@H](CC=C)CC(=O)N[C@H](CO)Cc1ccccc1	1.2	6.0	.	1.0	i	5.1
COc1ccc2cc3cc(C(=O)N4CCCCC4C)oc3nc2c1 (centres undefined)	-11.2	1.0	0.0	-0.1	+	0.2
Cc1[nH]c(C)c(S(=O)(=O)N2CCN(c3cccc(Cl)c3)CC2)c1C(=O)N1CCCC1	-13.8	-2.2	-2.7	0.0	i	8.4
COC(=O)C(NC(=O)c1ccc(F)cc1)(Nc1ncc(S(=O)(=O)c2ccc([N+](=O)[O-])cc2)s1)C(F)(F)F (centres undefined)	58.2*	3.1	1.0	-5.3	i	-2.1
Cc1ccc(CC(=O)NCCCc2ccccc2)cc1	59.6*	2.1	-0.6	-4.5	i	2.2
CC(=O)c1ccc(OCCCC(=O)Nc2ccc(S(=O)(=O)N3CCOCC3)cc2)cc1	1.7	-6.2	-1.9	-0.7	i	-1.0
COc1ccc(OC)c(C2=NOC(C(=O)Nc3cccc(C(C)=O)c3)C2)c1 (centres undefined)	23.4	-1.2	1.1	-5.2	+	5.3
NC(=S)N/N=C/c1ccc(-c2cc(Cl)cc(Cl)c2)o1	-0.9	-7.7	5.6	-0.6	i	2.8
O=C(O)c1ccccc1N=Nc1ccc(O)cc1	-3.6	19.8*	-23.6	1.8	i	-13.6
Cc1ccnc(NC(=O)c2cccc(S(=O)(=O)N3CCN(c4ccccc4)CC3)c2)c1	3.9	1.2	1.2	-0.4	i	5.8
Cc1cc(C)c(S(=O)(=O)N2CCCCC2CCNC(=O)C(=O)NC2CC2)c(C)c1 (centres undefined)	-13.3	4.2	4.3	-1.1	+	5.2
COc1ccc(N2C(=O)/C(=C\c3ccco3)N=C2SCC(=O)NC(C)C)cc1Cl	12.5	1.6	11.1	-0.8	i	-5.3
N=c1oc2cc(O)ccc2cc1C(=O)Nc1ccc(Br)cc1	-11.6	-0.4	8.1	42.0	i	3.4
SMILES	CRFBP-R2 block	IDE cell activ	TPT1 inh	CRFR2-BP ag	Myeloid diff 2	IDE cell inh
COc1ccccc1CCNC(=O)c1ccc(NC(=O)CC2SC(N3CCCCC3)=NC2=O)cc1 (centres undefined)	7.1	0.8	.	0.1	i	1.5
Cc1nc(Nc2ccc(Cl)cc2)c2nnn(Cc3ccccc3)c2n1	-23.5	4.0	1.2	1.2	i	1.8
Cc1ccc(S(=O)(=O)N2[C@H](c3ccccc3)CC(=O)[C@@H]3CN(S(=O)(=O)c4ccccc4)[C@H](c4ccccc4)C[C@@H]32)cc1	.	.	.	.	i	.
CC(=O)[C@]1(O)Cc2c(O)c3c(c(O)c2[C@@H](O[C@H]2C[C@H](N)[C@H](O)[C@H](C)O2)C1)C(=O)c1ccccc1C3=O	-196.3	.	-116.4	212.2*	.	1.3
Cc1c(C(=O)Nc2cccc([N+](=O)[O-])c2)cnn1-c1ccccc1	-11.4	-2.9	-2.3	-3.0	i	3.1
Cc1ccc2[nH]c(C(=O)NN=C3CCCCC3)c(-c3ccccc3)c2c1	-33.4	-0.9	2.7	-0.9	+	-3.7
O=C(NCCO)c1nc(C(=O)c2ccccc2)c2ccccc2n1	1.4	0.4	.	0.3	i	2.9
CCOC(=O)NNC(=O)c1[nH]c2ccc(Br)cc2c1-c1ccccc1	56.6*	1.5	-0.2	-0.5	i	0.5
O=C(CCc1nnc2ccc(NCc3ccco3)nn12)N1CCCCC1	-3.2	1.7	3.7	2.4	+	4.3
COC(=O)c1ccc(C)c(NC(=O)Cc2coc3cc(OC)ccc23)c1	31.7	-1.7	3.4	-1.0	+	-3.5
C=CCN1C(=O)C2(OCCCO2)c2cc(Cl)ccc21	-4.7	-1.9	-2.8	-0.8	i	2.1
CN(CC(=O)Nc1ccccc1Cl)C(=O)CSc1nc2ccccc2s1	-10.9	-4.3	1.9	-1.9	i	-0.9
C#CCOCCOCCOCCNc1nc(N2CCN(C(=O)CCCCCCCCCCNC(=O)[C@H](CCCCN)n3cc(CCCC(=O)O)nn3)CC2)nc(N2CCN(C(=O)CCCCCCCCCCNC(=O)[C@H](CCCN=C(N)N)n3cc(C[C@@H](C)CC)nn3)CC2)n1	-25.3	25.9*	1.8	15.3	i	5.0
CCCCN1C(=O)/C(=C/C=C2\Oc3ccccc3N2CC)SC1=S	-365.4	-149.5	.	287.2*	+	.
Oc1cc2ccccc2cc1-c1n[nH]c(=S)o1	61.0*	0.2	4.7	-1.6	i	0.3
Cc1nn(-c2ccccc2)c(N2CCCC2)c1/C=N/Nc1ccc(S(N)(=O)=O)cc1[N+](=O)[O-]	59.6*	4.0	5.5	-0.1	i	-4.2
Cc1ccc(S(C)=O)cc1-n1c(=O)n(Cc2ccccc2)c(=O)c2[nH]cnc21 (centres undefined)	1.5	4.4	-0.6	0.4	+	0.1
Cc1ccc(/C=C2/SC(=S)N(c3ccc(S(=O)(=O)Nc4nccs4)cc3)C2=O)cc1	59.4*	-4.5	3.0	-0.6	i	0.1
Cc1ccc(C(=O)C=Cc2cccc(C)c2)cc1	59.5*	-1.8	.	-0.8	i	.
